Screens: PubChem, National Center for Advancing Translational Sciences (NCATS)
HT1080 IDH1KD tx – HT-1080 IDH1 knockdown cell toxicity (counter line) | Potency, µM (doses to about 46.1 µM), for inactives: top-dose activity, negative = toxicity, most hits filed as cytotoxic | HT-1080 IDH1 knockdown viability, ATP luminescence, 48 h | 2% of 360,000 active;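 further: 0% = DMSO wells and -100% = cell-free medium wells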
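HT-1080-IDH1KD cells (IDH1 knocked down), 750/well in RPMI with 5% FBS, treated with compound 48 h at 37 degrees C. Viability by CellTiter-Glo luminescence, normalised to DMSO and no-cell wells; concentration-response curves classed.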
KB-V1 cytotox – KB-V1 MDR subline cytotoxicity | KB-V1 MDR cells viability, CellTiter-Glo, 72 h | Potency, µM (highest dose often 46.1 µM), actives largely listed as cytotoxic | 3.4% of 400,000 active | AID 1347076; further: nearly all actives have a fitted effect of over 60% in size
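In this primary screen, KB-V1 cells overexpressing P-gp are incubated with library compounds (lowest to highest concentration) for 72 h at 37 degrees C before a luminescent ATP viability read.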
HT1080NT lethal – kills 2HG-producing HT-1080-NT fibrosarcoma cells; HT-1080-NT fibrosarcoma viability, CellTiter-Glo ATP luminescence, 48 h; Potency, µM (series often up to 46.1 µM), without a hit: at the top dose activity, negative = less viability, usual class: cytotoxic; 1.6% of 360,000 active;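 further: NT is the 2HG producing partner of a matched IDH1 knockdown line; 0% = DMSO-treated cells and -100% = media-only wells without cells; nearly all actives have a fitted effect of over 55% in size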
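Read-out is CellTiter-Glo luminescence after 10 minutes at room temperature, following 48 hours' compound treatment of HT-1080-NT cells (750 cells/well, RPMI, 5% FBS, 37 degrees C).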
KB-3-1 cytotox – KB-3-1 parental cell cytotoxicity. Potency, µM (titrated, usually from 46.1 µM), hits mostly cytotoxic. KB-3-1 viability, CellTiter-Glo ATP luminescence, 72 h. 1.4% of 400,000 active; further: nearly all actives have a fitted effect of over 60% in size
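Parental KB-3-1 adenocarcinoma cells in phenol-red-free DMEM with 10% FBS were pin-treated with compounds at several concentrations, incubated 72 h at 37 °C, and viability read by CellTiter-Glo luminescence; concentration-effect curves were fitted after normalization.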
Active calls of the source: *; i = inactive; ? = inconclusive; / = not tested or not shown; [ ] = remark or other dose. Only some compounds are listed: those with a hit (about 5.7% of all), similar ones and a draw of the others. The call rests on the fitted dose curve; in most records, active means well fitted curve in the direction sought with a large enough effect; inconclusive means small, poorly fitted or top-dose-only effect, or another doubt; inactive means no such curve, though single readings can be large; an effect the other way counts as inactive or inconclusive. Unless noted, on the % scale 0 is the no-effect control and ±100 the full control effect; potency means the concentration at half of the fitted maximal effect.

SMILES	HT1080 IDH1KD tx	KB-V1 cytotox	HT1080NT lethal	KB-3-1 cytotox
CC#CC[N+](C)(C)CCCCCCCCCCCC	23µM*	i	23µM*	?
CCN(CC)S(=O)(=O)c1ccc(N/N=C/c2cccnc2)nc1	6%	?	0%	i
Cc1ccc(NC(=S)c2nc3ccccc3[nH]2)c(C)c1	-24%	?	-19%	21µM*
CSc1nnc(-c2cccn(Cc3ccccc3)c2=O)o1	10%	i	-2%	i
COc1ccc2c(c1)CCc1c(C(=O)Nc3cc(C)n(Cc4ccc(Cl)cc4)n3)noc1-2	16%	i	17%	i
COc1ccc(-c2cccc(NS(=O)(=O)c3ccc([N+](=O)[O-])cc3)c2)nn1	6%	13µM*	5%	i
CCOc1ccc(-c2nc(N)ncc2-c2ccc(OC)cc2)c(O)c1	1%	7.3µM*	-8%	?
CCCc1ccc(C2C3=C(CC(C)(C)CC3=O)NC3=C2C(=O)c2ccccc23)cc1 (stereo not drawn)	?	21µM*	?	?
CCc1ccc(-n2nc3ccc(NC(=O)c4cc5ccccc5o4)cc3n2)cc1	/	i	/	i
CCc1cc[n+](C2=C([O-])c3ccccc3C(=O)/C2=N\S(=O)(=O)c2cccs2)cc1	18µM*	i	18µM*	i
NC(=O)c1ccccc1NC(=O)/C=C/c1cccc(Cl)c1	0%	i	-1%	i
CC1(C)CC2CC(C)(CN2S(=O)(=O)c2ccc(C(=O)Nc3ccc(Cl)c(S(=O)(=O)N4CCOCC4)c3)cc2)C1 (stereo not drawn)	-14%	2.9µM*	-10%	2.9µM*
NC(=O)CSc1nc2ccccc2c(=O)n1CCc1ccccc1	3%	i	9%	i
CCc1nnc(NC(=O)c2nc(S(=O)(=O)Cc3ccccc3)ncc2Cl)s1	7.3µM*	?	12µM*	23µM*
CN(C)c1nc(N)nc(CSc2nnnn2C)n1	16%	?	16%	i
CCN(CC)c1nc(SCCOC(=O)Nc2ccccc2)nc(N(CC)CC)n1	?	21µM*	?	i
O=C(CCl)Nc1ccc(Oc2cnc3ccccc3n2)cc1	7.1µM*	15µM*	?	6.5µM*
Cc1ccc2cccc(NC(=O)c3ccc(-c4ccc(Cl)cc4Cl)o3)c2n1	/	i	/	i
Fc1ccc(N=C2NN=C(c3cc(F)ccc3F)CS2)cc1	?	i	?	?
CCN1CCN(c2csc3ccc(C)cc3c2=O)CC1	/	?	/	i
Cc1cccc(C(=O)Nc2nc(C)c(C(=O)Nc3ccc4c(c3)CCC4)s2)c1	?	?	11µM*	?
Cc1c2cnn(CC(=O)N3CCN(c4ccccc4)CC3)c(=O)c2c(C)n1Cc1ccc(F)cc1	/	i	/	i
COc1cc2nc(N3CCN(C)CC3)nc(NC(C)C)c2cc1OC	-2%	/	-22%	/
COc1ccc(-c2cn3cc(Cl)ccc3n2)cc1OC	-5%	16µM*	-5%	i
COc1ccc(CN2C(=O)CSCC2=O)cc1OC	9%	?	8%	i
SMILES	HT1080 IDH1KD tx	KB-V1 cytotox	HT1080NT lethal	KB-3-1 cytotox
O=C(CSc1ncnc2c1oc1ccccc12)Nc1ccc2c(c1)OCCO2	-17%	16µM*	-13%	i
O=C1CCCC2=C1C1(CCOCC1)N=C(Nc1nc3ccccc3o1)N2	/	i	/	i
CCCCSc1ccc2nc(-c3ccc(C#N)cc3)cn2c1	-25%	i	-26%	i
O=C(N/N=C/c1c[nH]c2ccccc12)c1ccccc1	11%	i	15%	i
CCC(CC)C(=O)OCc1cc(=O)n2nc(C3CC3)sc2n1	/	i	/	i
CCN(CC)CCCN(C(=O)c1ccccc1F)c1nc(-c2ccc(OC)cc2)cs1	?	?	18µM*	i
Cc1ccc(Cc2nnc3n(-c4ccccc4)nc(C(=O)c4ccccc4)n3c2=O)cc1	-28%	8.2µM*	-1%	?
OC(CNCC1CCCO1)Cn1c2ccc(Cl)cc2c2cc(Cl)ccc21 (stereo not drawn)	?	?	26µM*	?
O=S1(=O)N=C(Sc2ccc3c(c2)OCCO3)c2ccccc21	/	i	/	i
O=C(/C=C/c1ccco1)NC(=S)Nc1nc(-c2ccc(Cl)cc2)cs1	-8%	?	-1%	?
CCn1c(C)c(C2=CCN(S(=O)(=O)c3ccccc3)CC2)c2ccccc21	-6%	10µM*	-6%	?
O=C(C[n+]1ccccc1)c1ccc(-c2ccccc2)cc1	?	i	-1%	i
COC(=O)c1c(NC(=O)/C=C/C(=O)O)sc(C)c1-c1ccc(C)c(C)c1	?	i	?	?
COc1ccccc1C(=O)NCCC(=O)NCCOc1ccccc1	10%	i	-20%	i
COc1ccc2[nH]c(-c3ccc(C)cc3)cc(=O)c2c1	23µM*	?	?	9.2µM*
CCOc1ccc(S(=O)(=O)N2CCc3ccccc3C2)cc1	-11%	i	-1%	i
O=C(Nc1ccsc1C(=O)NC1CCCCC1)c1ccccc1	-21%	4.6µM*	-22%	i
NC(=O)C1CCN(C(=O)c2ccc(Cl)c(S(=O)(=O)N3CCc4ccccc43)c2)CC1	-1%	?	-1%	i
COc1cc(N/N=C(\C)c2ccc(N)cc2)nc(-c2ccccc2)n1	-25%	i	-2%	i
COc1ccccc1C(=O)Nc1nnc(SCC(=O)Nc2ccc3c(c2)oc2ccccc23)s1	-7%	18µM*	-13%	i
COc1cccc(CNCc2c(C(=O)O)c(C)n(Cc3ccc(F)cc3Cl)c2C)c1OC	/	i	/	i
O=C1C(Cl)=C(N2CCC(C(=O)O)CC2)C(=O)c2ccccc21	?	?	?	i
C(=NNc1nnn(Cc2ccccc2)n1)c1ccccc1	18µM*	16µM*	9.2µM*	?
c1ccc(C(c2ccccc2)N2CCN(c3nc4ccccc4n4cnnc34)CC2)cc1	-3%	9.2µM*	0%	23µM*
N/C(=N\OC(=O)c1ccccc1)C(C(=O)NOC(=O)c1ccccc1)C1CCCCC1 (stereo not drawn)	?	?	?	23µM*
SMILES	HT1080 IDH1KD tx	KB-V1 cytotox	HT1080NT lethal	KB-3-1 cytotox
Cc1cccc(Nc2nc(N3CCCC3)nc(N3CCCC3)n2)c1	7%	9.2µM*	9%	i
O=C(Nc1ccc(N2CCCCC2)cc1)c1ccccn1	10µM*	?	9.2µM*	?
CC(C)CC(=O)N1CCN(S(=O)(=O)c2ccc3ccccc3c2)CC1	-14%	7.3µM*	-16%	?
COc1cccc(NC(=O)CN(C)C(=O)C(CCSC)NC(=O)c2ccco2)c1 (stereo not drawn)	-2%	18µM*	-7%	i
CC1CN(C(=O)Nc2ccc(C(=O)NCc3cccc(F)c3)cc2)c2ccccc2S1 (stereo not drawn)	/	i	/	i
COc1ccccc1N1CCN(C(=O)CSc2nc3ccccc3[nH]2)CC1	6%	i	0%[9.24 µM]	i
Cc1cccnc1CCNCc1c(C(=O)N2C[C@@H](C)O[C@@H](C)C2)nc2ccc(Cl)cn12	-22%	?	-2%	i
Cc1cc(=O)[nH]c(SCC(=O)c2ccc(C(C)C)cc2)n1	-9%	i	-1%	i
